UDG counter: blocks uracil-DNA glycosylase in AID counter-screen | FRET deamination/UDG coupled assay, UDG read, 4 h | Potency, µM (titrated, usually from 115 µM), hits mostly inhibitors | 0.14% of 91,000 active | AID 1347430; also: nearly all actives have a fitted effect of over 65% in size
AID inhibitor: activation induced cytidine deaminase inhibition; AID 1347428; Potency, µM (top dose mostly 115 µM), most hits filed as inhibitors; 0.32% of 91,000 active; Q9GZX7; AID deamination FRET fluorescence, UDG-coupled, 4 h; also: nearly all actives have a fitted effect of over 25% in size
Target sequence (Q9GZX7 whole entry, looked up): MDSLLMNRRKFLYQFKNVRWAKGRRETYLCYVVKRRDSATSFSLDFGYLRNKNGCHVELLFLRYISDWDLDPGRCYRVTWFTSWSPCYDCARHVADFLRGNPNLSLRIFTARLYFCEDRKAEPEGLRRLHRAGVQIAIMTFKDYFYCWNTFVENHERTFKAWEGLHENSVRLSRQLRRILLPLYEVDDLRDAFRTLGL
A number is an active result; 0 = inactive; ? = inconclusive. Sampled rows, rich in hits. Any-hit rate of the full collection: about 0.47%. Calls follow the shape of the dose curve; as a rule, active = well fitted curve in the direction sought with a large enough effect; inconclusive = small, poorly fitted or top-dose-only effect, or another doubt; inactive = no such curve, though single readings can be large; an effect the other way counts as inactive or inconclusive.

SMILES	UDG counter	AID inhibitor
O=C(O)C/C(=C/c1ccc(OC(F)F)cc1)c1nc2ccccc2s1	0	0
COc1ccc(CNC(=O)Nc2ccc3c(c2)N(C)C(=O)c2ccccc2S3)cc1OC	0	89µM
CCCNC(=S)Nc1cc(Cl)c(Cl)cc1Cl	0	0
Cc1cccc(C)c1NC(=O)c1cc(S(=O)(=O)N2CCCc3ccccc32)ccc1F	89µM	0
CCCn1cc(S(=O)(=O)c2ccc(C)cc2)c(=O)c2cc(OC)c(OC)cc21	0	0
CC(C)Oc1ccc(CNC(=O)Nc2ccc3c(c2)N(C)C(=O)c2ccccc2S3)cc1	0	?
Cc1ccccc1-c1cc(=O)c2cc(NC(=O)c3ccncc3)ccc2o1	0	0
O=C(NCc1ccccc1)c1cccc2cccnc12	0	0
Cc1nc(CSc2ccc3c(c2)OCCCO3)oc1C	0	0
Cc1ccc(-n2[nH]c(CSc3nnnn3-c3ccccc3)cc2=O)cc1	89.1µM	0
COc1cc2c(=O)c(S(=O)(=O)c3ccc(C)cc3)cn(Cc3cccc(C)c3)c2cc1OC	0	40µM
Cc1ccc(C)c(N2CCN(C(=O)c3cc4ccc5cccnc5c4[nH]3)CC2)c1	0	?
CCCN(CCC)CC(O)Cn1cc(/C=C/C(=O)c2ccc(C)cc2)c2ccccc21 (stereo not given)	0	35µM
CC(C)CCNC(=O)c1ccc2c(c1)CCCN2C(=O)c1ccc(Cl)cc1	0	0
Cc1ccc(C)c(-c2ccc(=O)n(Cc3ccc(F)cc3Cl)n2)c1	?	31.6µM
Cc1ccc(C2=NN(C(=O)CNc3ccc(C(=O)N(C)C)cc3)C(c3ccco3)C2)cc1 (stereo not given)	0	0
Cc1ccc(NC(=O)c2cc(S(=O)(=O)N3CCCc4ccccc43)ccc2F)cc1F	?	0
O=C(Cc1ccc(-c2ccccc2)cc1)Nc1ccccc1C(F)(F)F	0	0
COc1ccc(Nc2nc3ccccc3nc2NS(=O)(=O)c2ccc(Cl)s2)c(OC)c1	0	0
Cc1cc(=O)n(Cc2ccc(F)cc2Cl)c2c1c(C)nn2-c1ccccc1	0	0
COc1ccc2[nH]c(C)c(C(=O)CN3CCC(Cc4ccccc4)CC3)c2c1	89.1µM	0
CCNC(=S)NCc1ccccc1	0	0
O=C1c2ccccc2-c2ccccc21	0	0
Cc1ccccc1Cn1c(SCc2ccc(C(=O)NCc3cccs3)cc2)nc2ccncc21	0	0
COc1ccc(CNC(=O)CN(c2cccc(Cl)c2Cl)S(=O)(=O)c2ccccc2)cc1	0	0
SMILES	UDG counter	AID inhibitor
COc1ccc(C(=O)N2CCN(C(=O)Cc3cc(OC)c(OC)c(OC)c3)CC2)cc1	0	0
CCCCOc1ccc(NC(=O)Cc2ccccc2)c2cccnc12	0	0
O=C(NN=C(c1ccccc1)c1ccccc1)c1ccc[n+]([O-])c1	0	0
CCOc1ccc(/C=C/c2nc(C#N)c(NCCN(C)C)o2)cc1	0	0
CCc1ccc(NC(=O)CSc2nc(C)c(C(=O)Nc3ccc(Cl)cc3)c(-c3ccc(OC)cc3)c2C#N)cc1	89.1µM	?
CCCCCc1ccc(-c2ccc(C(=O)O)cc2)cc1	0	0
O=C(CSc1cccc2cccnc12)NNC(=O)C(c1ccccc1)c1ccccc1	0	0
CC(C)(C)c1nc2cc(NC(=O)Cc3ccc([N+](=O)[O-])cc3)ccc2o1	0	0
N=c1nc(N)c(N)c(N)n1O	0	0
O=C(O)C/C(=C/c1cccs1)c1nc2ccccc2s1	0	0
Oc1ccc(C(c2c[nH]c3ccccc23)c2c[nH]c3ccccc23)cc1	0	0
Cc1cccc(-n2c(SCc3nc(-c4ccccc4C)no3)nnc2-c2ccccc2)c1	0	0
COc1ccc(C(=O)Nc2nc3nc(C)c(Cl)c(=O)n3[nH]2)cc1	0	0
CCCCS(=O)(=O)CCSCCS(=O)(=O)CCCC	0	0
Cc1ccc(-c2noc(CSc3nnc(C)n3-c3ccc(F)cc3)n2)cc1	?	0
COc1cccc(CNC(=O)CC(c2ccc(C)cc2)N2Cc3ccccc3C2=O)c1 (stereo not given)	0	?
NNCCc1ccccc1	32µM	45µM
COC(=O)c1ccc(NC(=O)CN(Cc2ccccc2)S(=O)(=O)c2ccc(C)cc2)cc1	0	0
O=C(CSc1nccn1-c1ccc(Cl)cc1)Nc1ccc(Cl)c(Cl)c1	0	0
CCOc1cc(CNc2ccc(O)cc2)ccc1OCc1ccc(Cl)cc1	0	?
CCn1cc(C(=O)NCCc2ccc(OC)c(OC)c2)c(=O)c2cc(S(=O)(=O)N3CCCCCC3)ccc21	0	0
O=C(NCc1cccs1)C(c1ccccc1)c1ccccc1	0	0
O=C(O)c1ccc2nccnc2c1	0	0
O=C(NCc1cccs1)c1ccc(CSc2nc3ccncc3n2Cc2ccccc2F)cc1	0	79.4µM
CC(=O)c1ccc(NC(=O)C2=Cc3sc4c(c3CS2)CCCC4)cc1	0	0
SMILES	UDG counter	AID inhibitor
O=C(Nc1cccc2cccnc12)C(c1ccccc1)c1ccccc1	89µM	0
CCOc1cc(CNc2ccc(O)cc2)cc(Br)c1OCc1ccccc1	0	0
CCn1cc2nc(SCc3ccc(C)cc3)n(CCc3ccccc3)c(=O)c2n1	0	?
Cc1cccc(N2CCN(c3ncnc4onc(C)c34)CC2C)c1 (stereo not given)	0	0
O=C(CCC(=O)c1ccc(Cl)cc1)OCCOc1ccc(Br)cc1	0	0
Cc1ccc2c(c1)-c1c(cnn1CC(=O)N1CCN(c3cc(C)ccc3C)CC1)CO2	0	39.8µM
Cc1nc2nc(NC(=O)c3ccc(C(C)(C)C)cc3)[nH]n2c(=O)c1Cl	0	32µM
Cc1cc(C)cc(NC(=O)C2CCCN2c2ncnc3ccccc23)c1 (stereo not given)	0	0
CCc1ccc(OCCCSc2nc(-c3ccc(C(C)(C)C)cc3)nc3cc(=O)[nH]n23)cc1	0	79.4µM
Cc1cccc(N2CCN(c3ncnc4onc(-c5ccc(F)cc5)c34)CC2C)c1 (stereo not given)	79µM	?
CCOC(=O)CNC(=O)CSc1cn(CC(=O)N2CCCCC2)c2ccccc12	0	0
COC(=O)c1sc(N2C(=O)C(=O)/C(=C(/O)c3ccc(C)c(F)c3)C2c2ccccc2F)nc1C (stereo not given)	0	79µM
CN(C)S(=O)(=O)c1cc(NC(=O)c2nn(Cc3ccccc3)c(=O)c3ccccc23)ccc1Cl	0	0
CCn1cc2nc(SCc3cccc(C(F)(F)F)c3)n(Cc3ccc(Cl)cc3)c(=O)c2n1	0	25.1µM
Cc1ccc(C(=O)Nc2ccc(S(=O)(=O)O)c3cc(S(=O)(=O)O)cc(S(=O)(=O)O)c23)cc1NC(=O)c1cccc(NC(=O)Nc2cccc(C(=O)Nc3cc(C(=O)Nc4ccc(S(=O)(=O)O)c5cc(S(=O)(=O)O)cc(S(=O)(=O)O)c45)ccc3C)c2)c1	0	7.1µM
CCn1cc2nc(SCc3cccc(Cl)c3)n(Cc3ccc(C)cc3)c(=O)c2n1	0	0
CCN(CC)C(=O)c1ccc2c(c1)N(Cc1c(F)cccc1Cl)C(=O)c1ccccc1S2	0	70.8µM
NC(N)=N/N=C/c1cccc([N+](=O)[O-])c1	0	0
CCn1cc2nc(SCc3cccc(C)c3)n(CCc3ccccc3)c(=O)c2n1	0	35.5µM
COc1ccc(-c2c(C#N)c(SCC(=O)Nc3ccccc3C)nc(C)c2C(=O)Nc2ccc(Cl)cc2)cc1	?	0

High-throughput results as filed in PubChem.
